Shown are actives, neighbours in structure and some others; about 21% of the full set was active somewhere.
ELG1 DNA repair = blocks ELG1-dependent DNA repair in HEK293T cells; HEK293T ELG1-luciferase reporter, luminescence, 16 h; DNA damage induced by 5-fluorouridine; Potency, µM (doses to about 46.1 µM), for the others: at the top dose activity change, negative = inhibition, actives largely listed as inhibitors; 330,000 compounds, 2.3% hits; AID 504467; note: potency is the fitted concentration of half-maximal effect; nearly all actives have a fitted effect of over 55% in size
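Quantitative HTS, concentration-response format. 2,000 cells/well co-treated with 5-fluorouridine and compound, 16 hr in 5% CO2 at 37 °C; ONE-Glo luminescence read after 30 min.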
VP16 counter = inhibits Gal4-VP16 luciferase reporter, ROR gamma counter-screen; Drosophila S2 Gal4-VP16 UAS-luciferase, luminescence, 20 h; Potency, µM (doses to about 53.6 µM), for the others: top-dose activity, negative = inhibition, usual class: inhibitors; 310,000 compounds, 3.5% hits;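 note: Gal4-VP16 expression switched on by copper sulfate through the metallothionein promoter; potency is the fitted concentration of half-maximal effect; nearly all actives have a fitted effect of over 50% in size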
IL-1B inflam inh = blocks inflammasome-driven IL-1 beta release. AID 743279. THP-1 LPS/ATP IL-1B secretion, AlphaLISA, 16 h; stronger effect = lower value. 360,000 compounds, 4.7% hits. activity change, % at 57.5 µM; in the data active = activity change below about -50%; inconclusive = mostly about -30% to -49%
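Secreted IL-1B measured by AlphaLISA bead assay after 16 h compound exposure of THP-1 cells; compounds (final up to 57.5 uM) added 1 h before LPS (250 ng/mL) and ATP (1.25 mM) stimulation; lower signal means less secretion.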
DT40 TDP1 CPT = DT40-hTDP1 cell growth loss with CPT | Potency, µM (doses to about 46.2 µM), for the others: top-dose activity change, negative = growth inhibition, hits mostly inhibitors | 420,000 compounds, 12% hits | AID 686979 | chicken DT40 Tdp1-/-;hTDP1 cells + 20 nM CPT, ATP luminescence, 48 h; note: potency is the fitted concentration of half-maximal effect; nearly all actives have a fitted effect of over 55% in size
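Chicken DT40 Tdp1-/- cells stably complemented with human TDP1 were seeded at 400 cells/well in medium containing 20 nM camptothecin, exposed to pin-transferred compounds, and grown at 37 °C for at least 48 hr. Viability was read as ATP luminescence.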
DT40 TDP1 no CPT = qHTS for Inhibitors of human tyrosyl-DNA phosphodiesterase 1 (TDP1): qHTS in cells in absence of CPT. DT40 Tdp1-/- hTDP1 cells, no CPT, ATP luminescence, 48 h. Potency, µM (doses to about 46.2 µM), inactives show top-dose activity change, negative = growth inhibition, usual class: inhibitors. 420,000 compounds, 15% hits. AID 686978, 2013; note: potency is the fitted concentration of half-maximal effect; nearly all actives have a fitted effect of over 55% in size
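Luminescent ATP content (CellTiter-Glo) served as the growth readout. Knockout chicken DT40 cells expressing human TDP1 were exposed to compounds without camptothecin for a minimum 48 hr at 37 °C.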
RORg inh = blocks mouse ROR gamma transcriptional activity. P51450. Drosophila S2 Gal4-RORgamma UAS-luciferase reporter, 20 h. Potency, µM (highest dose often 53.6 µM), for the others: at the top dose activity change, negative = inhibition, usual class: inhibitors. 310,000 compounds, 5.4% hits. AID 2551; note: potency is the fitted concentration of half-maximal effect; nearly all actives have a fitted effect of over 60% in size
Target sequence (P51450 whole entry, looked up, the tested form may be a part): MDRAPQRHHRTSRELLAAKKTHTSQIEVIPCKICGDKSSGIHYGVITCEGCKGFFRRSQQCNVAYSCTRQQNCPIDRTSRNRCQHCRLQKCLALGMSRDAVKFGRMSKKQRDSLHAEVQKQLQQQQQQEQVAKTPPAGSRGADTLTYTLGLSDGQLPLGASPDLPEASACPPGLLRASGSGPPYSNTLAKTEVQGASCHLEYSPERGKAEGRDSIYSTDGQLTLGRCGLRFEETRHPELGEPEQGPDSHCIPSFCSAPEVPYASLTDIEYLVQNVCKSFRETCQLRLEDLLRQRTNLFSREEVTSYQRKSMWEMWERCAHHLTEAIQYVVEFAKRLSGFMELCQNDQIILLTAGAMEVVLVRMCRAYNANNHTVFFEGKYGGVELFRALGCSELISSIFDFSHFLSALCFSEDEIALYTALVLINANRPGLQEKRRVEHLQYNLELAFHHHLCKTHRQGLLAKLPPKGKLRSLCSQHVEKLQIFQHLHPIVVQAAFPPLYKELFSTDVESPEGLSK
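Luminescence from a UAS-regulated Photinus luciferase reporter in stably transfected Drosophila Schneider cells is measured; decreased signal marks ROR gamma inhibition. Fusion expression is induced by 700 uM copper sulfate for 20 hr.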
An asterisk follows results filed as active; ? = inconclusive; . = not tested or not shown; [ ] = dose if it differs, or a comment. Unless noted, calls come from the whole dose curve; as a rule, active = well fitted curve in the direction sought with a large enough effect; inconclusive = small, poorly fitted or top-dose-only effect, or another doubt; inactive = no such curve, though single readings can be large; an effect the other way counts as inactive or inconclusive. % is set by controls: 0 for no effect and ±100 for the full control effect.

SMILES | ELG1 DNA repair | VP16 counter | IL-1B inflam inh | DT40 TDP1 CPT | DT40 TDP1 no CPT | RORg inh
CC(=O)c1ccc(OCCCC(=O)Nc2ccc(Cl)c(S(=O)(=O)N3CCOCC3)c2)cc1 | . | . | 29 | 16µM* | 21µM* | .
CCOC(=O)c1ccc(N2Cc3ccccc3C2=NC(=O)c2cccs2)cc1 | ? | -5% | 61 | 18µM* | ? | -12%
CCc1cccc(C)c1NC(=O)CSc1n[nH]c(N)n1 | -2% | . | 13 | -2% | 9% | .
O=C(CN1C(=O)c2cccc([N+](=O)[O-])c2C1=O)OCC(=O)N1CCCCC1 | ? | . | 2 | 1% | 3% | .
CCOC(=O)c1c(S(=O)(=O)N2CCC(C(=O)Nc3ccc(C)cc3C)CC2)c(C)n(C)c1C | . | . | . | -11% | -17% | .
COC(=O)[C@H](Cc1ccc(O)cc1)NC(=O)Cn1cnc2c(OCc3ccccc3)ncnc21 | 0% | . | 93 | 12% | 0% | .
COC(=O)c1ccc(/C=C(\C#N)C(=O)NC(C)c2ccccc2)cc1 (stereo unspecified) | ? | 4.5µM* | -97* | 9.2µM* | 10µM* | 0.5µM*
CN(C)CCNC(=O)c1ccc(COc2ccc(Cl)cc2Cl)cc1 | ? | 5% | -7 | ? | 18µM* | -12%
CCCCc1ccc(NC(=O)N2CCNC(=O)C2CC(=O)Nc2ccsc2C(=O)OC)cc1 (stereo unspecified) | 23µM* | -5% | -29 | 10% | -20% | 0%
COc1cccc(N2C(=O)C(CC(=O)Nc3ccc(F)cc3)N(CCC3=CCCCC3)C2=O)c1 (stereo unspecified) | . | . | . | ? | 16µM* | .
O=C(O)c1ccc(CP(=O)(c2ccccc2)c2ccccc2)cc1 | -13% | 9% | 17 | -2% | -1% | -7%
COc1cc(OC)c(N(C)S(=O)(=O)c2cccc(C(=O)OCC(=O)N(C)Cc3ccccc3)c2)cc1Cl | . | . | 0 | 16µM* | 23µM* | .
COCCNC(=O)C1(C)Cc2c(-c3cccc(C(F)(F)F)c3)ccnc2O1 (stereo unspecified) | . | . | 74 | 9.2µM* | 9.2µM* | .
N#CCCn1c(=O)c(-c2ccc(F)cc2)nc2cnc(Oc3cccc(Cl)c3)nc21 | . | 1% | . | 6% | 0% | 4%
Cc1ccc(-c2cccc(C3CC=CC4C3C(=O)N(Cc3ccccc3)C4c3ccc(C(F)(F)F)cc3)c2)cc1 (stereo unspecified) | ? | 5% | 47 | 13µM* | 13µM* | 13%
Cc1ccc(NC(=O)c2cccc(S(=O)(=O)N(C)C3CCCCC3)c2)nc1 | ? | . | -2 | ? | ? | .
Cc1cc(C)c(NC(=O)Nc2ccc3snnc3c2)c(C)c1 | . | . | . | ? | 18µM* | .
CCNC(=S)NNC(=O)CSc1nc2ccccc2[nH]1 | 4% | 13µM* | -1 | 2% | -4% | 4µM*
COc1ccc(/C=C2/CCc3ccccc3C2=O)cc1OC | ? | ? | -99* | ? | ? | ?
CCN(C(=O)CN1C(=O)NC(c2ccccc2)(c2ccc(C)c(C)c2)C1=O)C1CCS(=O)(=O)C1 (stereo unspecified) | ? | . | -1 | 1% | ? | .
C(=Nc1ccc(Nc2ccccc2)cc1)c1ccc2ccccc2c1 | -17% | 13µM* | -69* | 13µM* | 12µM* | ?
COc1cccc(NC(=O)CN(C)C(=O)c2cc3c(s2)CCCCC3)c1 | 16% | . | 16 | -16% | -29% | .
COc1cccc(CNC(=O)CCCn2nc(C)c3c(C)n(-c4ccc(C)cc4)nc3c2=O)c1OC | -8% | -8% | -15 | 10µM* | ? | 2%
CCC(=O)NC(NC(=S)Nc1ccccc1Br)C(Cl)(Cl)Cl (stereo unspecified) | -13% | -7% | 11 | 5% | -29% | 2%
COCc1c(C(=O)Nc2ccc(C)c(S(=O)(=O)N3CCOCC3)c2)oc2ccccc12 | . | . | -3 | ? | ? | .
SMILES | ELG1 DNA repair | VP16 counter | IL-1B inflam inh | DT40 TDP1 CPT | DT40 TDP1 no CPT | RORg inh
Cc1ccc(CN(C(=O)COc2ccc(Br)cc2)c2ccccn2)o1 | . | . | . | ? | 16µM* | .
COc1ccc(CNc2nc3ccccc3n2CCN2CCCCC2)c(OC)c1 | -14% | -22% | -100* | 18µM* | 23µM* | 13µM*
Nc1c(C(=O)Nc2ccc(C(=O)O)cc2)sc2nc3c(cc12)CCCC3 | . | . | . | -4% | ? | .
Cc1ccc(C(=O)/C=C/c2ccc(-c3ccc(C)cc3)o2)cc1 | 24% | ? | -14 | 5.2µM* | 5.2µM* | 37%
CCOC(=O)N1CCN(C(=O)/C(=C/c2cccs2)NC(=O)c2ccc(OC)c(OC)c2)CC1 | -12% | 1% | -13 | 5% | -20% | -6%
[O-]/C(=C(\C(=S)Nc1ccc(SC(F)F)cc1)[n+]1cccc(CO)c1)c1ccc(Cl)s1 | 16% | 0% | ? | ? | ? | ?
C=C1C=C(C(F)F)n2ncc(C(=O)Nc3ccc(N(CC)CC)cc3)c2N1 | . | . | . | 10% | -25% | .
CC1(Cc2ccc(F)cc2)C(=O)Nc2c(Cl)ccc(Cl)c21 (stereo unspecified) | . | . | -59* | ? | ? | .
Cc1ccccc1-c1n[nH]c(=S)n1Cc1ccccc1 | 26% | -3% | -9 | 2% | 6% | 2%
CS(=O)(=O)c1ccc2nc(NC(=O)CS(=O)(=O)c3ccc(Cl)cc3)sc2c1 | . | . | . | -23% | ? | .
Cc1ccc(NC(=O)CCCOc2ccccc2)cc1S(=O)(=O)N1CCOCC1 | ? | . | 10 | ? | ? | .
COc1cccc(C2=Nn3c(nnc3-c3cc(OC)ccc3OC)SC2)c1 | . | -5% | . | . | . | 23%
COc1ccccc1/C=C1\SC(=S)N(CCC(=O)NCCCn2ccnc2)C1=O | -4% | -10% | 10 | 9% | 2% | 16µM*
O=C(NCCc1ccccc1)c1ccc2c(c1)OCO2 | ? | 5µM* | -6 | -19% | ? | 2.8µM*
CCOc1ccc2ccccc2c1C1NC(=O)N(C)C(C)=C1C(=O)OCCOC (stereo unspecified) | 3% | -5% | 7 | -29% | ? | -14%

Screening results from PubChem.
